# Measured values taken from PubChem BioAssay (NCATS).
# Results filed as inconclusive are left out. The source made the active and inactive calls. Calls follow the shape of the dose curve; as a rule, active = well fitted inhibition curve with a large enough effect; inconclusive = small, poorly fitted or top-dose-only effect; inactive = no such curve, though single readings can be large or run the other way.
# Assay: P-glycoprotein substrates identified in KB-3-1 adenocarcinoma cell line, qHTS therapeutic library screen (AID 1346986); also: nearly all actives have a fitted effect of over 60% in size
# Settings: KB-3-1 parental cells viability, CellTiter-Glo, 72 h; at 44.5 µM (top of the series)
# How it was run: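 Resistance attributable to P-gp was assessed by comparing AC50 in KB-8-5-11 with parental KB-3-1 and by tariquidar reversal. Cells were exposed 72 h and viability read by CellTiter-Glo.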
row,SMILES,outcome
1,CC(C)OC(=O)C(C(=O)OC(C)C)=C1SC=CS1,inactive
2,Nc1nc(F)nc2c1ncn2[C@@H]1O[C@H](CO)[C@@H](O)[C@@H]1O,inactive
3,CNS(=O)(=O)CCc1ccc2[nH]cc(C3CCN(C)CC3)c2c1,inactive
4,CNNCc1ccc(C(=O)NC(C)C)cc1,inactive
5,O=S(=O)(c1cccc2cnccc12)N1CCCNCC1,inactive
